Shown are actives, neighbours in structure and some others; about 3.6% of the full set was active somewhere.
FAS-TE inh: inhibitors of human fatty acid synthase thioesterase domain | inhibition, % at 15 µM | recombinant FAS-TE, OMFH fluorogenic substrate, fluorescence endpoint | actives 0.67% (n = 360,000) | AID 602261;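 active = compounds whose normalised, plate-corrected inhibition of enzyme fluorescence in the single-dose primary screen is 50% or more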;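 also: 0% = DMSO with enzyme and 100% = substrate without enzyme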
CRFR2-BP antag: blocks CRF-induced signaling of the CRF-BP/CRF-R2 complex; HEK293 CRF-R2/CRF-BP, CRF-induced calcium fluorescence; inhibition, % at 11.8 µM; actives 0.59% (n = 350,000); AID 588475;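 active = inhibition of the ligand-induced calcium signal above about 50% at the single tested concentration, limit read from the data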
NRP1-CendR mod: modulators of CendR peptide binding to human neuropilin-1; FAM-RPARPAR peptide binding to NRP-1, fluorescence polarization; inhibition, % at 25 µM; actives 0.85% (n = 360,000); AID 602438;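 active = inhibition or corrected inhibition above about 18%, plus a signal ratio from 0.5 to 1.5, limit read from the data, passing the limit was not always enough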
Target sequence (O14786 whole entry, looked up): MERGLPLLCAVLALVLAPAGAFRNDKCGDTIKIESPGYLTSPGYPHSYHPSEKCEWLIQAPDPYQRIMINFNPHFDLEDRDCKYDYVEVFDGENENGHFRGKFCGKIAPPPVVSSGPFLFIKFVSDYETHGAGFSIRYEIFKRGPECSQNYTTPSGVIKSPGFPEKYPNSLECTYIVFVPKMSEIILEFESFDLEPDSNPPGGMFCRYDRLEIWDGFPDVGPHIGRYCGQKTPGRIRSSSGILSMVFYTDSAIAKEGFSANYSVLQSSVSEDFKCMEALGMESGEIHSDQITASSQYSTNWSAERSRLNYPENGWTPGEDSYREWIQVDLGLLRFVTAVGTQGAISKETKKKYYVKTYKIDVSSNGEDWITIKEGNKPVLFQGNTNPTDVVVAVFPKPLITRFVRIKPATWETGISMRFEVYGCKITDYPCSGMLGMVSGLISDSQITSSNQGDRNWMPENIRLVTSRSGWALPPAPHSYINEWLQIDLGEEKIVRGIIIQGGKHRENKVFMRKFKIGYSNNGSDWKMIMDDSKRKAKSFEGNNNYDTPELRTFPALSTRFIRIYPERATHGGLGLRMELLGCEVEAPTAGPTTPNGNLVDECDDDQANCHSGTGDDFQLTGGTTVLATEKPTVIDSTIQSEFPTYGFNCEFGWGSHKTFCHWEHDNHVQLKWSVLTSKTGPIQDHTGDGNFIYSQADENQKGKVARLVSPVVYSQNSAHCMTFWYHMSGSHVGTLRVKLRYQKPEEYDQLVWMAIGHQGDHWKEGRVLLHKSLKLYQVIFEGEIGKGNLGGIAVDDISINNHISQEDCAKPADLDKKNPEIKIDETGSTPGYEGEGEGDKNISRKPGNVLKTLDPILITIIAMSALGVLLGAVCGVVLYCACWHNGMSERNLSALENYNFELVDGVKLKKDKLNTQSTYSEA
Myeloid diff MLP: myeloid differentiation induction; calls only at 10 µM; actives 1% (n = 360,000); ER-HoxA9 myeloid progenitors, lysozyme-GFP differentiation, flow cytometry;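 active = normalized GFP-positive differentiation at or above the plate's own cutoff, the solvent-only control mean plus 3 SD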;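 also: cells exposed to compound for four days before flow analysis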
NadD block: NadD (S. aureus) enzyme inhibition; purified NadD enzyme, colorimetric absorbance read-out; inhibition, % at 20 µM; actives 0.78% (n = 360,000); in the data active = inhibition above about 26%
FAS-TE conf: FAS thioesterase (human) inhibition, confirmation. shares compounds with FAS-TE inh. recombinant FAS-TE, OMFH fluorogenic substrate, fluorescence. inhibition, % at 15 µM. actives 45% (n = 2,300). AID 624325;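 active = compounds inhibiting the enzyme by at least 50% at 15 µM in any one of the replicates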;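 also: 0% = enzyme with DMSO only and 100% = wells lacking enzyme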
Numbers without * were called inactive.

For Cc1cc(C)nc(SCc2nnc(SCC(=O)Nc3nccs3)n2Cc2ccco2)n1 the results were FAS-TE inh -4, CRFR2-BP antag 5, NRP1-CendR mod 8, Myeloid diff MLP inactive and NadD block 1.
O=C(c1ccc(N2CCCC2=O)cc1)N1CCN(c2ccccc2F)CC1 was read as FAS-TE inh -4, CRFR2-BP antag 3, NRP1-CendR mod 3, Myeloid diff MLP inactive and NadD block -5.
`Cc1cn(CC(=O)NCc2ccc(N(C)C)cc2)c(=O)[nH]c1=O` gave FAS-TE inh -10, CRFR2-BP antag 3, NRP1-CendR mod 7, Myeloid diff MLP inactive and NadD block -4.
Cc1ccc(NC(=O)C2CCN(S(=O)(=O)c3ccc(C(C)(C)C)cc3)CC2)cc1S(=O)(=O)N1CCOCC1 was read as FAS-TE inh 89*, CRFR2-BP antag -9, NRP1-CendR mod 7, Myeloid diff MLP inactive, NadD block 4 and FAS-TE conf 31.
For COc1ccc(-c2cnnn2-c2ccc(NC(=O)c3ccc(S(=O)(=O)N4CCCCC4)cc3)cc2)cc1 the results were FAS-TE inh 58*, CRFR2-BP antag 2, NRP1-CendR mod -17, Myeloid diff MLP inactive, NadD block 17 and FAS-TE conf -1.
Screening COn1c2c(c3c4no[n+]([O-])c4ccc31)CCCC2 returned FAS-TE inh 2, CRFR2-BP antag -2, NRP1-CendR mod 4, Myeloid diff MLP inactive and NadD block 4.
For Cc1ccc(NC2=C(Cl)C(=O)OC2OC(=O)c2ccccc2)c(C)c1 (stereo not given) the results were FAS-TE inh 38, CRFR2-BP antag -5, NRP1-CendR mod 4, Myeloid diff MLP inactive and NadD block -4.
COc1ccc(-c2oc3ccccc3c(=O)c2OC(C)=O)cc1 was read as FAS-TE inh 9, CRFR2-BP antag 18, NRP1-CendR mod -5, Myeloid diff MLP inactive and NadD block -5.
Screening O=C(O)c1ccc(C2NCC(c3ccccc3Cl)c3c2[nH]c2ccccc32)cc1 (stereo not given) returned FAS-TE inh 1, CRFR2-BP antag -2, NRP1-CendR mod -5, Myeloid diff MLP inactive and NadD block 2.
Screening CCNC(=S)N1CCN(c2ccccn2)CC1 returned FAS-TE inh -7, CRFR2-BP antag 13, NRP1-CendR mod 4, Myeloid diff MLP inactive and NadD block -4.
For CN(C)S(=O)(=O)c1ccc(N2CCCC2)c(C(=O)Nc2nc3c(ccc4ccccc43)s2)c1 the results were FAS-TE inh 92*, CRFR2-BP antag 12, NRP1-CendR mod -5, Myeloid diff MLP inactive, NadD block 28 and FAS-TE conf 10.
`O=C(CN1CCN(c2ncc(C(F)(F)F)cc2Cl)CC1)NCCNc1ncc(C(F)(F)F)cc1Cl` gave FAS-TE inh 62*, CRFR2-BP antag -17, NRP1-CendR mod 16, Myeloid diff MLP inactive, NadD block -1 and FAS-TE conf 28.
CC(C)C[C@H]1CNC(=S)N1CC1CCCN1C[C@H](Cc1ccc(O)cc1)N1C[C@H](Cc2ccccc2)N(CC2CCCCCC2)C1=S (stereo not given in full) was read as FAS-TE inh -129, CRFR2-BP antag -4, NRP1-CendR mod -8, Myeloid diff MLP inactive and NadD block 22.
For O=S(=O)(c1ccc(Cl)cc1)N1CCCC(c2nc(-c3ccc(F)cc3)no2)C1 (stereo not given) the results were FAS-TE inh 64*, CRFR2-BP antag 0, NRP1-CendR mod -4, Myeloid diff MLP inactive, NadD block -2 and FAS-TE conf 46*.
Screening O=S(=O)(c1ccc(NC(=S)N/N=C/c2ccc(N3CCOCC3)cc2)cc1)N1CCOCC1 returned FAS-TE inh 3, CRFR2-BP antag -1, NRP1-CendR mod -3, Myeloid diff MLP inactive and NadD block 1.
CCN1C(=O)[C@H]2[C@@H](c3ccc(-c4ccccc4)cc3)N[C@@](Cc3ccccc3)(C(=O)OC)[C@H]2C1=O was read as FAS-TE inh 37, CRFR2-BP antag -14, NRP1-CendR mod -4, Myeloid diff MLP inactive and NadD block 0.
For Cc1ccc(NC(=O)c2ccc(S(=O)(=O)N3CC(C)CC(C)C3)cc2)cc1S(=O)(=O)N1CCOCC1 (stereo not given) the results were FAS-TE inh 50*, CRFR2-BP antag -5, NRP1-CendR mod 1, Myeloid diff MLP inactive, NadD block 6 and FAS-TE conf 7.
For O=C(CN(Cc1ccccc1)C(=O)CCC(=O)Nc1ccccn1)NCc1ccc(F)cc1 the results were FAS-TE inh -2, CRFR2-BP antag -1, NRP1-CendR mod 6, Myeloid diff MLP inactive and NadD block -3.
Screening CSCC[C@H](NC(=O)c1ccc(Cl)c([N+](=O)[O-])c1)c1nc2ccccc2[nH]1 returned FAS-TE inh 59*, CRFR2-BP antag 18, NRP1-CendR mod -1, Myeloid diff MLP inactive, NadD block -1 and FAS-TE conf 64*.
C[C@@H]1CN([C@H](C)CO)C(=O)c2cccc(NC(=O)NC3CCCCC3)c2O[C@@H]1CN(C)C(=O)Nc1ccc(C(F)(F)F)cc1 was read as FAS-TE inh 77*, CRFR2-BP antag -6, NRP1-CendR mod -1, Myeloid diff MLP inactive, NadD block -15 and FAS-TE conf 70*.
For CCc1nc2c(OCc3ccccc3C(=O)OC)cccn2c1N(C)C(=O)CC(C)C the results were FAS-TE inh -3, NRP1-CendR mod -1, Myeloid diff MLP inactive and NadD block 0.
O=C(CCCNC(=O)/C(=C/c1ccc(F)cc1)NC(=O)c1ccccc1)OCc1ccccc1 was read as FAS-TE inh 8, CRFR2-BP antag -15, NRP1-CendR mod -1, Myeloid diff MLP inactive and NadD block -1.
`CC(=O)C(N=Nc1ccccc1)(Sc1nnc(-c2ccccc2)n1-c1ccccc1)C(=O)Nc1ccccc1` (stereo not given) gave FAS-TE inh 79*, CRFR2-BP antag 20, NRP1-CendR mod 6, Myeloid diff MLP inactive, NadD block 28 and FAS-TE conf 17.
Screening O=C(Nc1ncc2c(n1)-c1ccccc1OC2)c1cccc([N+](=O)[O-])c1 returned FAS-TE inh 55*, CRFR2-BP antag 0, NRP1-CendR mod 4, Myeloid diff MLP inactive, NadD block -5 and FAS-TE conf 64*.
Screening Cc1ccc(NC(=O)C2CCN(S(=O)(=O)c3ccc(N4CCCC4=O)cc3)CC2)cc1Cl returned FAS-TE inh 29, CRFR2-BP antag 17, NRP1-CendR mod 9, Myeloid diff MLP inconclusive and NadD block 1.
COc1ccc(-c2c([C@H]3[C@H]4C=CC[C@@H](C)[C@@H]4C(=O)N3Cc3ccccc3)ccc3ccccc23)cc1OC was read as FAS-TE inh 55*, CRFR2-BP antag 11, NRP1-CendR mod 21, Myeloid diff MLP inactive, NadD block 22 and FAS-TE conf 14.
`COc1ccc2cc3cc(C(=O)N4CC(C)CC(C)C4)oc3nc2c1` (stereo not given) gave FAS-TE inh 69*, CRFR2-BP antag 7, NRP1-CendR mod -4, Myeloid diff MLP inactive, NadD block 3 and FAS-TE conf 75*.
Screening COc1cc(/C=C(\C#N)c2nc3ccccc3s2)cc([N+](=O)[O-])c1O returned FAS-TE inh 51*, CRFR2-BP antag 61*, NRP1-CendR mod -119, Myeloid diff MLP inactive, NadD block 20 and FAS-TE conf 46*.

Screens from PubChem BioAssay.
